Screening data as filed in PubChem BioAssay.
Beta cell apopt – blocks beta cell apoptosis; INS-1E cytokine-induced death, ATP luminescence, 48 h; percent of positive-control rescue, neutral wells zero; protection from apoptosis, % (test concentration not listed); hit rate 0.8% among 300,000; AID 435005;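 active = Every replicate reaches about 75%, or at least half do and their mean reaches it too, limit read from the data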;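 also: higher means more ATP so stronger rescue from cytokine killing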
Mdm2 MdmX PPI – human Mdm2/MdmX binding inhibition; O15151+Q00987; SaOS-2 split-luciferase Mdm2/MdmX complementation, luminescence; inhibition, % at 8 µM; hit rate 3% among 330,000; AID 485346;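 active = inhibition of at least 50% at 8 µM in the primary screen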
Target sequence (O15151 whole entry, looked up): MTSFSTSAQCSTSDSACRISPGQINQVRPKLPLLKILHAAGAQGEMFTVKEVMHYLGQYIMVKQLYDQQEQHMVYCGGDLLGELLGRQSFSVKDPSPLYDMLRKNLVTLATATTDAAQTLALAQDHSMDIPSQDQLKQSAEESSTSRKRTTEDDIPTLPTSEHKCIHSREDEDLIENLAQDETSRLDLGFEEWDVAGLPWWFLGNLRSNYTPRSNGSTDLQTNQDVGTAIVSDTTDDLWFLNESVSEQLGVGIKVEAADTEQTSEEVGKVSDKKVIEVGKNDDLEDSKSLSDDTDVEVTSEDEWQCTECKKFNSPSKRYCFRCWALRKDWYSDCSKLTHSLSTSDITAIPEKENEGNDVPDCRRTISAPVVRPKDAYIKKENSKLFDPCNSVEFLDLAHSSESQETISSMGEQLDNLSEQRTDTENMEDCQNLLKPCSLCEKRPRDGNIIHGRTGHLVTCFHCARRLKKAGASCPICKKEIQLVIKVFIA
Target sequence (Q00987 whole entry, looked up): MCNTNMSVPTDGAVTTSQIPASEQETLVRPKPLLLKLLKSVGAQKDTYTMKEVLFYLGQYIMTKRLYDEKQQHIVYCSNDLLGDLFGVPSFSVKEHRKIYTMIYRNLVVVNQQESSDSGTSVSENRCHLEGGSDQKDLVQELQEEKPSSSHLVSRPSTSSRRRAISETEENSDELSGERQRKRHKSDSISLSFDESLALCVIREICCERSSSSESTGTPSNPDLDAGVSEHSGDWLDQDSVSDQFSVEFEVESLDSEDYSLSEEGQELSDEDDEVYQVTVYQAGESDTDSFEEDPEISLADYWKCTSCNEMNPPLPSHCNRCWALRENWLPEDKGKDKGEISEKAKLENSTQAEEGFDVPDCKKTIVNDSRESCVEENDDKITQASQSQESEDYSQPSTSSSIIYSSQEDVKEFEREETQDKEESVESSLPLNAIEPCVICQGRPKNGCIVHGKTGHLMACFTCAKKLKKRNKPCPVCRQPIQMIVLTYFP
MPTP inh – permeability transition pore inhibition. isolated mouse mitochondria, Ca2+ swelling absorbance, 30 min. inhibition, % at 10 µM. hit rate 1.4% among 360,000. AID 602449;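 active = inhibition of 50% or more, scaled per plate between neutral and stimulator controls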
NR3A LBD binder – NR3A (human) ligand-binding domain modulation; NR3A LBD differential scanning fluorimetry, Tm shift; 0% = protein alone, 100% = glycine-bound protein; Tm shift relative to glycine control, % at 25 µM; hit rate 2.5% among 340,000;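 active = melting temperature shift of at least 10% of the positive control shift, at one fixed dose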
Gli-Sufu antag – antagonists of Gli-Sufu signaling; Sufu-KO-LIGHT fibroblasts, Gli luciferase reporter luminescence; inhibition, % at 5 µM; hit rate 0.74% among 340,000; AID 588413;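 active = inhibition above about 55%, limit read from the data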
CSC inhib – cancer stem cell inhibition; inhibition, % at 7.5 µM; hit rate 1.1% among 300,000; cancer stem cell-like cells viability, luminescence; in the data active = inhibition above about 75%; tested in HMLE shEcad cells
Mdm2-MdmX conf – human Mdm2/MdmX binding inhibition, confirmed; shares compounds with Mdm2 MdmX PPI; luminescent assay; inhibition, % at 8 µM; hit rate 55% among 10,000; in the data active = inhibition above about 40%
FLuc counter – full-length luciferase inhibition in Mdm2/MdmX counter-screen; hit rate 77% among 6,200; inhibition, % at 8 µM; shares compounds with Mdm2 MdmX PPI; SaOS-2 full-length luciferase counterscreen, luminescence;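 active = mean inhibition at 8 µM reaching about 37%, which flags the compound as non-specific, limit read from the data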;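 also: p53-null SaOS-2 cells with luciferase driven by a doxycycline-inducible promoter; compound on cells about two nights before reading with doxycycline added after day one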
Hits are given with their value; 0 = inactive; - = not tested or not shown; + = active, no number. Hits are enriched below; roughly 6.6% of the tested compounds scored in any of these assays.

SMILES | Beta cell apopt | Mdm2 MdmX PPI | MPTP inh | NR3A LBD binder | Gli-Sufu antag | CSC inhib | Mdm2-MdmX conf | FLuc counter
COc1ccc(-c2cc(=O)oc3c(C)c(OCC(=O)Nc4cccnc4)ccc23)cc1 | 0 | 51.4 | 0 | 0 | 0 | 0 | 0 | -
COCC(=O)Nc1c(C(=O)Nc2ccccc2OC)oc2ccccc12 | 0 | 0 | 0 | 0 | 0 | 0 | - | -
O=C(C[C@H]1C[C@H](C(=O)N2CCOCC2)[C@@]2(CCC3CCCC3)c3[nH]c4cc(-c5ccco5)ccc4c3CCN2C1=O)NCC12CC3CC(CC(C3)C1)C2 | - | 54.5 | 0 | 0 | 0 | - | 0 | -
Cc1ccc(S(=O)(=O)Oc2ccccc2/C=N/NC(N)=S)cc1 | 0 | 53.6 | 0 | 0 | 0 | 0 | 56.3 | 44.5
COc1ccc(C2CC(c3ccccc3)=NN2C(=S)Nc2ccccc2)cc1 (stereo not given) | 0 | 0 | 0 | 0 | 0 | 0 | - | -
O=C(COc1ccc(-n2cnnn2)cc1)Nc1cc(Cl)cc(Cl)c1 | - | 67 | 0 | 0 | 0 | - | 0 | -
CC(=O)c1sc2c(c1OC(=O)c1ccc(Cl)cc1Cl)c(=O)n(-c1ccccc1)c(=S)n2-c1ccccc1 | 0 | 95 | 0 | 0 | 0 | 0 | 92 | 0
COC(=O)c1ccccc1S(=O)(=O)N1CCC(C(=O)NCc2ccco2)CC1 | 0 | 0 | 0 | 0 | 0 | 0 | - | -
CSc1nnc(N2C(=O)C(O)=C(C(=O)c3ccc(C)o3)C2c2ccc(C)cc2)s1 (stereo not given) | 0 | 0 | 0 | 0 | 0 | 0 | - | -
CC(C)C[C@H]1CN=C(Nc2ccccc2)N1CCCC1CCCCC1 | 0 | 50.3 | 0 | 0 | 0 | 0 | 0 | -
Cn1ccc2cc(-c3ccc4ncnc(NCc5cccs5)c4c3)ccc21 | 0 | 63.9 | 0 | 0 | 0 | - | 57.1 | 0
O=C(N/N=C\c1c(O)ccc2ccccc12)c1ccc(O)cc1 | - | 68 | 0 | 41 | 0 | 0 | 52 | 0
Cc1cc(N/N=C/c2cccc(Cl)c2)nc(-n2nc(C)cc2C)n1 | 103 | 64 | 0 | 0 | 0 | 0 | 0 | -
CCOC(=O)C1=C(C)Nc2ccccc2N=C1NC(=O)c1oc2ccccc2c1COC | 0 | 59.0 | 0 | 0 | 0 | 0 | 50.0 | 77.2
CCOc1ccc(-c2c(=O)n(OCc3ccccn3)c3ccccc3[n+]2[O-])cc1 | 0 | 0 | 0 | 0 | 0 | 0 | - | -
Cc1ccc(S(=O)(=O)Nc2ccc(C(=O)NCCCn3ccnc3)cc2)cc1[N+](=O)[O-] | 0 | 0 | 0 | 0 | 0 | 0 | - | -
O=C(O)c1cc(NC(=O)c2ccc(Cl)c([N+](=O)[O-])c2)cc(C(=O)O)c1 | - | 0 | 0 | 0 | 0 | 0 | - | -
CCOc1ccc(NC(=O)Nc2cccc(C(=O)O)c2)cc1 | 0 | 70 | 0 | 0 | 0 | 0 | 70 | 0
COC(=O)[C@@H]1CC[C@H](C)[C@@H](c2ccc(C)cc2)N1C(=O)c1ccc(/C=N/O[C@@H](C)CN2CCCCc3nc(C)c(C)cc32)cc1 | 0 | 89 | - | - | - | 90 | 0 | -
O=[N+]([O-])c1ccccc1CNC(Cc1ccccc1)c1ccccc1 (stereo not given) | 0 | 0 | 0 | 0 | 0 | 0 | - | -
O=C(NCc1ccco1)C1CCN(C(=O)c2ccc([N+](=O)[O-])cc2)CC1 | - | 0 | 0 | 0 | 0 | 0 | - | -
CN(CC(=O)Nc1ccccc1Br)C(=O)COc1cccc2c1OC(C)(C)C2 | 0 | 0 | 0 | 0 | 0 | - | - | -
O=[N+]([O-])c1c(Nc2ccccc2O)cc(Cl)c2nonc12 | 0 | 95 | 0 | 0 | 0 | 0 | 100 | 54
COc1ccc(-c2ccc(C#N)c(OC(=O)c3c(Cl)cccc3Cl)n2)cc1 | 0 | 64 | 0 | 0 | 0 | 0 | 0 | -
COc1ccc(O)c(CN2CCN(CCCc3ccccc3)C(CCO)C2)c1 (stereo not given) | - | 0 | 0 | 0 | 0 | 0 | - | -
SMILES | Beta cell apopt | Mdm2 MdmX PPI | MPTP inh | NR3A LBD binder | Gli-Sufu antag | CSC inhib | Mdm2-MdmX conf | FLuc counter
COCCNC(=O)C1(C)CCCN(Cc2sc(C)nc2C)C1 (stereo not given) | - | - | 0 | - | - | - | - | -
CCCCn1c(=N)n(CC(=O)c2ccco2)c2ccccc21 | 0 | 0 | 0 | 0 | 0 | 0 | - | -
CN1CCN(c2ccc(NC(=O)c3ccc(-c4ccc(Cl)cc4)o3)cc2)CC1 | 0 | 100.4 | 0 | 0 | 0 | 105.0 | 48.0 | 76.8
O=C(CN1C(=O)c2ccccc2S1(=O)=O)c1ccc(OC(F)F)cc1 | 0 | 50 | 0 | 0 | 78 | 0 | 72 | 76
Cc1cc(NCCO)nc(-n2nc(C)cc2C)n1 | 0 | 0 | 0 | 0 | 0 | 0 | - | -
CN1CCN(Cc2nc3ccccc3c(=O)n2Cc2nc(-c3ccc([N+](=O)[O-])cc3)cs2)CC1 | 0 | 95 | 0 | 0 | 0 | 0 | 0 | -
N#C/C(=C(/O)COC(=O)CSc1ccc2ccccc2c1)c1nc2ccccc2[nH]1 | 0 | 51.3 | 0 | 20.5 | 0 | 0 | 0 | -
CCCNC(=O)c1ccc(CN2CCc3ccccc3C2)cc1 | 0 | 0 | 0 | 0 | 0 | 0 | - | -
CCN(c1ccccc1)S(=O)(=O)c1ccc(C(=O)NC2CCCCC2)cc1 | - | - | 0 | - | - | - | - | -
O=C(OCc1cn([C@H]2C[C@H](c3ccc(Cl)cc3)N(C(=O)c3cccs3)C[C@@H]2O)nn1)c1ccccc1 | - | - | 0 | - | - | - | - | -
CC(NCc1ccc(OCc2ccc(Cl)cc2)cc1)C(O)c1ccccc1 (stereo not given) | 0 | 100 | 0 | 0 | 0 | 102 | 60 | 52
CCCN(CCC)CCCNC(=S)Nc1ccc2nc3n(c(=O)c2c1)CCCCC3 | 0 | 0 | 0 | 0 | 0 | 0 | - | -
CCN(CC)CCOC(=O)c1ccc(NC(=O)CCCN2C(=O)/C(=C/c3cccs3)SC2=S)cc1 | 0 | 59 | 0 | 0 | 0 | 0 | 0 | -
Cc1ccc2cc(NC(=O)c3ccccc3C)ccc2n1 | - | 0 | 0 | 0 | 0 | - | - | -
CC1CCc2nc(NC(=O)C3COc4ccccc4O3)sc2C1 (stereo not given) | 0 | 52 | 0 | 0 | 0 | 0 | 77 | +
CN1OC[C@@H]2CN(Cc3ccccc3)[C@H](c3cccc(Oc4ccccc4)c3)C[C@@H]21 | - | - | 0 | 0 | 0 | - | - | -
N=c1c(C(=O)NCc2ccc(F)cc2)cc2c(=O)n3ccccc3nc2n1Cc1ccco1 | 0 | 100 | 0 | 0 | 0 | 0 | 61 | 0
Cc1c(C#N)c2n(c1C)CCCC(=O)N2 | - | - | 0 | - | - | - | - | -
O=c1c2ccccc2oc2ccc(C#CC3(O)CCCCC3)cc12 | 0 | 59 | 0 | 0 | 0 | 93 | 51 | 173
Cc1ccc(Cl)cc1NS(=O)(=O)c1ccccc1 | - | - | 0 | 0 | 0 | - | - | -
COc1ccc2nc(NC(=O)c3ccc(F)cc3)sc2c1 | 0 | 0 | 0 | 10.1 | 0 | 0 | - | -
OCC1(O)OC[C@@H](O)[C@H]1O (stereo not given in full) | 0 | 0 | 0 | 0 | 0 | 0 | - | -
O=C(COC(=O)c1ccc(F)c(S(=O)(=O)N2CCOCC2)c1)NCc1ccc(Cl)cc1 | 0 | 0 | 0 | 0 | 0 | 0 | - | -
Nc1c(S(=O)(=O)c2ccccc2)c2nc3ccccc3nc2n1/N=C/c1cccc(O)c1 | 0 | 67 | 0 | 25 | 0 | 104 | 0 | -
CCCCc1ccc(N=N/C(C(=O)Nc2ccccc2OC)=C(/C)O)cc1 | 0 | 0 | 0 | 0 | 0 | 0 | - | -
